Bioassay records as filed in PubChem.
In the library only some 7.5% were active in any assay of this set; here they are far more common.
ELG1 genotox = induces genotoxicity in HEK293T cells with luciferase-tagged ELG1; Potency, µM (titrated, usually from 46 µM), without a hit: at the top dose activity change, positive = activation, most hits filed as activators; hit rate 1.3% among 330,000; HEK293T ELG1-luciferase reporter, luminescence, 16 h; also: % of control where 0% means no effect; nearly all actives have a fitted effect of over 60% in size
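HEK293T cells expressing luciferase-tagged ELG1 were treated with compound or DMSO for 16 hr at 37°C. Luciferase activity was then read after 30 min with ONE-Glo at room temperature; rising signal flags genetic stress.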
NPC1 prom act = activates the NPC1 promoter | Huh7 NPC1 promoter luciferase reporter, 24 h | Potency, µM (titrated, usually from 9.22 µM), inactives show at the highest dose activation, actives largely listed as activators | hit rate 2.4% among 320,000; also: % of control where 0% means no effect; nearly all actives have a fitted effect of over 60% in size
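Stably transfected Huh7 (NPC1 promoter→luciferase), 1500 cells/well in Opti-MEM + 10% FBS, 2 h settle, then compound 24 h at 37 °C. Luminescence after 10 min with Amplite reagent.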
KinaseGlo FLuc = counter-screen: inhibitors of Kinase-Glo firefly luciferase. Q27757. Kinase-Glo luciferase, ATP luminescence, 8 min. Potency, µM (titrated, usually from 38.3 µM), without a hit: at the highest dose activity change, negative = inhibition, hits mostly inhibitors. hit rate 0.28% among 200,000; also: % is scaled to controls: 0 for no effect and ±100 for the full control effect; nearly all actives have a fitted effect of over 60% in size
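Compound is pinned into ATP-containing buffer (10 uM ATP, imidazole pH 7.2, 7 mM MgCl2). Kinase-Glo luciferase reagent is then added. Light output is recorded following an 8-min room-temperature incubation.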
Rab9 prom act = activates the Rab9 promoter; Huh7 Rab9 promoter-luciferase reporter, luminescence, 24 h; Potency, µM (top dose mostly 9.22 µM), for inactives: top-dose activation, negative = inhibition, usual class: activators; hit rate 2.8% among 320,000; AID 485297; also: % of control where 0% means no effect; nearly all actives have a fitted effect of over 60% in size
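Promoter activation is measured as luciferase luminescence in Huh7 cells stably transfected with a Rab9 promoter–luciferase construct, following 24 h compound exposure at 37 °C and 10 min reagent incubation at ambient temperature.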
FLuc counter = firefly luciferase modulation, counter-screen for miR-21 project | purified FLuc, Km substrates, luminescence inhibition | hit rate 6.9% among 360,000 | P08659 | Potency, µM (series often up to 57.5 µM), for the others: top-dose activity change, negative = inhibition, hits mostly inhibitors;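 also: plate controls were vehicle for no effect and reference inhibitor for full effect; nearly all actives have a fitted effect of over 55% in size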
Target sequence (P08659 whole entry, looked up): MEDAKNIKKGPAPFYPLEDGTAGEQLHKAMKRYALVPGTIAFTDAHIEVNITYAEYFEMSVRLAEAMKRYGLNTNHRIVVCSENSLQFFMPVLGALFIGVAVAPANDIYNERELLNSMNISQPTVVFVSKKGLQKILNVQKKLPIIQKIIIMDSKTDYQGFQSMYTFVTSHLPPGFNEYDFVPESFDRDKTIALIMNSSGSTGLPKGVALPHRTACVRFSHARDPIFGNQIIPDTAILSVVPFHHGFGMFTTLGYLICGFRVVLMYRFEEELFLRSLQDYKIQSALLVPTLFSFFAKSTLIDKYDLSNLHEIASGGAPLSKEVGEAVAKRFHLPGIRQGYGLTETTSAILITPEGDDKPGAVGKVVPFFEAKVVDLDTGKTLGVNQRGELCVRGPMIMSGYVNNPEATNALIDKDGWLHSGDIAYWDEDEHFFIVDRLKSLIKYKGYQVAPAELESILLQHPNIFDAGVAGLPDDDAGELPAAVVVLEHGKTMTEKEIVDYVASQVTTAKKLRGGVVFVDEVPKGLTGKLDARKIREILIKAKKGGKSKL
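Purified P. pyralis luciferase, 10 nM final, with Km-level 10 uM D-luciferin and 10 uM ATP in 50 mM Tris acetate pH 7.5, 10 mM Mg acetate, 0.01% Tween-20, 0.05% BSA; 6-point qHTS titration about 60 µM downward; luminescence read.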
SMN2 splice up = SMN2 splice variant enhancement | hit rate 2.8% among 210,000 | Potency, µM (highest dose often 46.1 µM), for the others: at the top dose activity change, positive = activation, actives largely listed as activators | HEK293 SMN2-luciferase splicing reporter, luminescence, 30-36 h | AID 1458; also: % of control where 0% means no effect; nearly all actives have a fitted effect of over 55% in size
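qHTS luciferase splicing reporter: luminescence rises when SMN2 exon 7 is included in transfected HEK293 cells. Compound exposure lasted 30-36 h at 37C, with 4.5 mM final sodium butyrate as control, followed by a ONE-Glo read.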
* hit, by the source's call; ? = inconclusive; . = no result shown; [ ] = another dose, or the depositor's remark. Calls follow the shape of the dose curve; as a rule, active = well fitted curve in the direction sought with a large enough effect; inconclusive = small, poorly fitted or top-dose-only effect, or another doubt; inactive = no such curve, though single readings can be large; an effect the other way counts as inactive or inconclusive. Potency is read from the fitted curve at half-maximal effect.

SMILES	ELG1 genotox	NPC1 prom act	KinaseGlo FLuc	Rab9 prom act	FLuc counter	SMN2 splice up
CC(=O)OCc1nc2ccccc2s1	?	14.0%	-2.9%	14.6%	5.36µM*	-4.6%
COC(=O)c1cccc(OC(N)=O)c1	0.3%	-1.4%	9.9%	-2.2%	-0.9%	-0.7%
O=C(c1ccc(C(=O)N2CCCc3ccccc32)s1)N1CCCc2ccccc21	-8.6%	-0.7%	0.0%	0.3%	-1.3%	-38.4%
Cc1ccc(NC(=O)C(C)c2ccc([N+](=O)[O-])cc2)cc1Cl (stereo not given)	-9.4%	-0.3%	2.7%	0.5%	-2.1%	-17.2%
COc1ccc(C2=N[C@H](c3ccccc3)CO2)cc1	.	.	-14.7%[39.9 µM]	.	.	.
COc1ccccc1/C=C/C(=O)OCC(=O)NC1CCS(=O)(=O)C1 (stereo not given)	1.5%	.	.	.	.	.
O=c1c2ccccc2sn1-c1cc(S(=O)(=O)N2CCOCC2)ccc1N1CCOCC1	-3.2%	1.0%	-11.6%	10.6%	4.78µM*	4.2%
CCOc1ccccc1NC(=O)CSc1nnc(CC)c(CC)n1	.	.	.	.	3.0%	.
CN(c1cccc(NC(=O)CN2C(=O)c3ccccc3S2(=O)=O)c1)S(C)(=O)=O	0.9%	12.8%	1.3%	-1.0%	26.9µM*	23.1%
CC(C)C(=O)NCCc1c[nH]c2ccccc12	1.1%	6.3%	-3.4%	0.3%	-6.1%	1.5%
Cc1ccc(C(=O)Nc2nc(-c3cccnc3)cs2)o1	1.2%	18.6%	-2.0%	21.4%	21.3µM*	15.7%
Nc1c(C(=O)N2CCOCC2)sc2nc3c(cc12)CCC3	2.91µM*	1.26µM*	11.2µM*	0.891µM*	7.57µM*	11.2µM*
CC(N)=Nc1ccc([N+](=O)[O-])cc1	-0.8%	-1.2%	-0.9%	2.5%	0.4%	-7.7%
CC1CCCN(C(=O)COc2ccc(-c3ccccc3)cc2)C1 (stereo not given)	7.4%	0.9%	2.0%	15.9%	?	13.7%
CC1CCc2c(sc3ncnc(SCC(=O)Nc4ccc(C(=O)O)cc4)c23)C1 (stereo not given)	2.8%	-0.7%	.	-2.2%	?	.
c1cncc(-c2noc(-c3ccc4ccccc4c3)n2)c1	2.06µM*	0.316µM*	.	0.282µM*	1.2µM*	.
CCOc1ccc(N2C(=O)/C(=C/c3ccccc3)N=C2SC)cc1	?	3.55µM*	0.0%	?	-8.5%	-11.1%
Clc1ccc(OCc2noc(-c3ccsc3)n2)c(Cl)c1	?	2µM*	.	3.98µM*	4.26µM*	.
COc1ccc(-c2nc(-c3cccnc3)no2)cc1	?	0.631µM*	.	0.447µM*	2.39µM*	.
O=C(Nc1cccc(F)c1)Nc1cccc(Cl)c1	-1.5%	29.1%	.	?	23.9µM*	.
COc1ccc(NC(=O)c2ccc(C)cc2Cl)c([N+](=O)[O-])c1	?	?	-7.0%	?	6.01µM*	12.0%
O=C(N/N=C/c1ccc2c(c1)OCO2)c1ccccn1	?	0.316µM*	10µM*	0.398µM*	2.13µM*	3.55µM*
COc1ccc(NC(=O)CSc2ccccc2)c([N+](=O)[O-])c1	?	?	0.4%	?	26.9µM*	?
C/C(=N\Nc1nc2ccccc2[nH]1)c1ccc(Cl)s1	2.3%	?	-1.3%	16.7%	10.7µM*	-2.8%
O=C(Nc1cccc(F)c1)c1ccc2ncsc2c1	16.1%	2.24µM*	.	3.55µM*	13.5µM*	.
SMILES	ELG1 genotox	NPC1 prom act	KinaseGlo FLuc	Rab9 prom act	FLuc counter	SMN2 splice up
CN(C)C(CNC(=O)c1ccc(S(=O)(=O)Nc2cccc(C(F)(F)F)c2)cc1)c1ccco1 (stereo not given)	-8.3%	-0.6%	.	-3.9%	5.3%	.
CCC1CCCCN1C(=O)CCCOc1ccccc1 (stereo not given)	13µM*	?	-0.7%	?	19µM*	-2.0%
Cc1cccc(C)c1OCC(=O)Nc1cccc(C(=O)O)c1	?	1.41µM*	1.5%	2.51µM*	2.13µM*	6.31µM*
Cc1cc2oc(=O)c(CC(=O)O)c(C)c2c2occ(C(C)(C)C)c12	19.7%	?	.	14.6%	21.3µM*	.
CCC(=O)Nc1ccc(-c2csc(C)n2)cc1	?	?	11.5%	?	23.9µM*	?
O=C(Nc1ccc(F)c(Cl)c1)c1cc(S(=O)(=O)N2CCCc3ccccc32)ccc1F	.	.	.	.	12µM*	.
Cc1cc([N+](=O)[O-])nn1Cc1ccc(C(=O)N/N=C/c2ccc(N(C)C)cc2)cc1	4.2%	-4.2%	.	-6.2%	9.53µM*	.
CSc1ccc(S(=O)(=O)NC2CC2)cc1	1.4%	-1.7%	.	-1.3%	1.4%	.
COc1cccc(/C=C2\Oc3cc(OC(=O)N4CCOCC4)ccc3C2=O)c1	5.2%	19.7%	.	22.3%	6.01µM*	.
CCCSc1nnc(Nc2ccccc2C)s1	?	28.1%	-7.2%	2.82µM*	19µM*	?
CCN1CCN(C(=O)c2cc3c(OC)c(OC)c(OC)cc3[nH]2)CC1	4.3%	-0.1%	.	1.6%	-7.1%	.
Cc1cccc(Cn2c(SCc3ccc(C(=O)NCc4ccccc4)cc3)nc3cccnc32)c1	.	.	.	.	2.1%	.
CNC(=O)c1ccc(-c2ccc(OC)cc2)s1	?	1.26µM*	-2.9%	12.0%	6.75µM*	17.8µM*
Cc1c(N(C)S(=O)(=O)c2ccc(Cl)c(C(=O)N3CCC(C(N)=O)CC3)c2)c(=O)n(-c2ccccc2)n1C	-1.0%	-4.2%	.	-2.5%	7.5%	.
O=C(Oc1ccc2ccc(=O)oc2c1)c1ccccc1	3.4%	0.6%	.	-1.3%	?	.
CS(=O)(=O)Oc1ccc2c(c1)O/C(=C\c1cccc([N+](=O)[O-])c1)C2=O	-1.0%	2.9%	.	-1.3%	-3.5%	.
Nc1ccc(C(=O)OCc2nc3ccccc3s2)cc1	?	16.6%	-3.4%	26.7%	16.9µM*	2.0%
COc1cc2[nH]c(C(=O)N3CCC(Cc4ccccc4)CC3)cc2c(OC)c1OC	-4.0%	0.3%	.	-7.4%	23.9µM*	.
CCOC(=O)CSc1ccc(C(=O)NCCCN2CCOCC2)cc1[N+](=O)[O-]	-2.5%	-5.1%	.	-2.3%	1.0%	.
O=C(Nc1nc2ccccc2[nH]1)c1cc(F)cc(F)c1	?	1.78µM*	.	0.631µM*	2.69µM*	.
COc1ccc(Cl)cc1C(=O)Nc1cccnc1	0.9%	-0.1%	.	-0.3%	-6.4%	.
COc1ccccc1-c1noc(-c2cccs2)n1	?	1.58µM*	-7.0%	2.24µM*	7.57µM*	11.2µM*
Cc1cc(C(=O)COC(=O)C2=NN(c3ccccc3)C(=O)CC2)c(C)n1CC(F)(F)F	3.2%	-1.9%	1.8%	1.2%	-16.3%	-1.3%
CC1(C)Oc2cc3oc(=O)ccc3cc2C[C@@H]1O	9.3%	.	.	.	.	.
COCCCNC(=O)C1CCN(c2ncnc3c2nc2n3CCCCC2)CC1	.	.	.	.	-6.0%	.
